Assay results reported in PubChem BioAssay (NCATS).
Records with an inconclusive call do not appear. Activity calls are given as the source filed them. Unless noted, the call rests on the fitted dose curve; in most records, active means well fitted curve in the direction sought with a large enough effect; inconclusive means small, poorly fitted or top-dose-only effect, or another doubt; inactive means no such curve, though single readings can be large; an effect the other way counts as inactive or inconclusive.

Assays:
[1] = Cell Viability - Jurkat (AID 426;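 active means dose-dependent loss of cell ATP signal giving a full or clear fitted curve, ranked by lower potency value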; further: potency means the concentration at half of the fitted maximal effect); details: qHTS
Summary of the method: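 Jurkat (Clone E6-1) cells, 5000/well in complete medium, exposed to compounds for 40 hr at 37C; intracellular ATP measured by CellTiter-Glo luminescence after 20 min at room temperature. AC50 from Hill fits.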

[2] = Cell Viability - Hek293 (AID 427;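 active means compounds whose dose-response curve shows a full or clear partial loss of cell viability, called from curve shape rather than a numeric limit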;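 further: potency means the concentration at half of the fitted maximal effect; cells exposed to compound for 40 hours at 37 °C before reading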); details: qHTS
Summary of the method: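 Luminescent ATP content (CellTiter-Glo, 20 min at room temperature) was measured after a 40 hr, 37 °C compound exposure of HEK293 cells. AC50 values came from Hill-equation fits of qHTS concentration-response data normalized to DMSO and 100 uM tamoxifen.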

[3] = Cell Viability - HepG2 (AID 433; calls by dose curve;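 further: potency means the concentration at half of the fitted maximal effect; potency for ATP loss meaning cytotoxicity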); details: qHTS
Summary of the method: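 Cytotoxicity is scored as loss of intracellular ATP in HepG2 cells exposed to compounds for 40 h. Concentration-response curves, normalized to DMSO and 100 uM tamoxifen, give AC50 values.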

[4] = Cell Viability - MRC5 (AID 434; calls by dose curve;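 further: potency means the concentration at half of the fitted maximal effect; potency reflects cytotoxicity seen as loss of intracellular ATP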); details: MRC5 lung fibroblast viability, qHTS
Summary of the method: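 MRC5 normal human lung fibroblasts (1500/well) were treated with compounds for 40 hr at 37 °C in complete medium, and viable cells were measured as intracellular ATP by CellTiter-Glo luminescence. AC50 came from Hill fits, normalized to DMSO and 100 uM tamoxifen.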

[5] = Cell Viability - SK-N-SH (AID 435; calls by dose curve;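 further: potency means the concentration at half of the fitted maximal effect; compound exposure lasted 40 h at 37 °C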); details: SK-N-SH neuroblastoma cell viability qHTS
Summary of the method: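 Cells seeded at 1500 per well and incubated 5 hr at 37 °C. Compound added, then 40 hr at 37 °C. CellTiter-Glo added, 20 min at room temperature, luminescence read.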

[6] = molecular target: Mitogen-activated protein kinase 10 (Mus musculus) (UniProt Q61831); assay: JNK3 AlphaScreen Assay (AID 530; active means well fitted curve in either direction with a large enough effect, not every such curve was filed as active;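 further: kinase came from lysate of stimulated human HepG2 cells; signal reports phosphorylation of biotinylated GST-cJun 1-79 at Ser73 with 10 µM ATP; on the % scale 0 is the no-effect control and ±100 the full control effect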); details: JNK3 lysate, c-Jun phosphorylation; series mostly up to 57.1 µM
Summary of the method: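 Inhibitors reduce antibody binding to phosphorylated biotin-cJun, lowering AlphaScreen luminescence. Lysates from HepG2 cells pre-activated by IL-1beta plus TNF-alpha supplied JNK3; compounds were titrated.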

[7] = Cell Viability - N2a (AID 540); details: N2a mouse neuroblastoma cell viability; at 92.2 µM (top of the series);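 further: plate controls were DMSO alone for no effect and tamoxifen control for full effect; nearly all actives have a fitted effect of over 45% in size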
Summary of the method: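 Mouse neuroblastoma N2a cells, 1500/well, exposed to compounds 40 h at 37 °C in complete medium. Viability measured as cellular ATP by CellTiter-Glo luminescence; AC50 from Hill fits of concentration-response.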

[8] = Cell Viability - NIH 3T3 (AID 541); details: NIH 3T3 cell viability, qHTS; activity change, negative = cytotoxicity: at 92.2 µM (top of the series);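 further: plate controls were DMSO alone for no effect and tamoxifen positive control for full effect; nearly all actives have a fitted effect of over 25% in size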
Summary of the method: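 Mouse NIH 3T3 fibroblasts, 1000 cells/well, rested 5 hr at 37 °C, then exposed to compound for 40 hr at 37 °C in complete medium. Viability read as intracellular ATP by CellTiter-Glo luminescence; AC50 from Hill-equation fits of concentration-response data.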

[9] = Cell Viability - HUV-EC-C (AID 542); details: HUV-EC-C endothelial cell viability, qHTS; series mostly up to 92.2 µM; further: on the % scale 0 is the no-effect control and ±100 the full control effect; nearly all actives have a fitted effect of over 35% in size
Summary of the method: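 HUV-EC-C human vascular endothelial cells, 1000/well, exposed to compound for 40 hr at 37 °C in complete medium. Intracellular ATP was read by CellTiter-Glo luminescence. AC50 came from Hill-equation fits of concentration-response data.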

[10] = Cell Viability - H-4-II-E (AID 543); details: H-4-II-E rat hepatoma viability; series mostly up to 92.2 µM; further: on the % scale 0 is the no-effect control and ±100 the full control effect; nearly all actives have a fitted effect of over 35% in size
Summary of the method: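 Rat hepatoma H-4-II-E cells, 1500 per well, treated 40 h at 37 °C in complete medium. Cellular ATP read by CellTiter-Glo luminescence; AC50 from Hill fits of concentration-response.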

[11] = Cell Viability - Renal Proximal Tubule (AID 545); details: renal proximal tubule cells viability; at 91.7 µM (top of the series), primary cells of rat origin unless noted; further: nearly all actives have a fitted effect of over 40% in size
Summary of the method: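 Cytotoxicity is scored as a concentration-dependent drop in cellular ATP in primary rat renal proximal tubule cells exposed for 40 hr. AC50 derives from Hill modelling.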

[12] = Cell Viability - Mesenchymal (AID 546); details: mesenchymal cells viability, qHTS; series mostly up to 91.7 µM;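 further: cells exposed to compound for 40 hours before reading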
Summary of the method: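 Normal human renal glomerulus-derived kidney mesenchymal cells, 1000 per well in complete medium, were treated with compounds for 40 hr at 37 °C. Viability was read as intracellular ATP by CellTiter-Glo luminescence; AC50 values came from Hill-equation fits of qHTS concentration-response data.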

[13] = Cellular Toxicity (caspase-3) HepG2 (AID 654); details: HepG2 caspase-3 activation, luminescence, 0% = DMSO only, 100% = tamoxifen; series mostly up to 92.2 µM;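 further: cells exposed to compound for 16 hours before reading; 0% = DMSO alone and 100% = caspase signal from 100 µM tamoxifen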
Summary of the method: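 HepG2 cells (1500/well) were treated 16 h at 37 °C in complete medium, then caspase 3/7 activity was read by Caspase-Glo luminescence. Data were normalized to DMSO and 100 uM tamoxifen; AC50 came from Hill-equation fits of qHTS concentration-response.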

[14] = Cellular Toxicity (caspase-3) Jurkat (AID 655); details: Jurkat caspase-3 activation, luminescence, DMSO = 0%, tamoxifen = 100%; at 92.2 µM (top of the series);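 further: cells exposed to compound for 16 h at 37 °C before reading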
Summary of the method: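 Caspase 3/7 activation is scored as increased luminescence in Jurkat cells cultured with compound for 16 hours in complete medium. AC50 values come from Hill fits of qHTS concentration-response data normalized to DMSO and 100 uM tamoxifen controls.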

[15] = Cellular Toxicity (caspase-3) HUV-EC-C (AID 656); details: HUV-EC-C cells, caspase-3 activation (apoptosis), vehicle = 0, 100 µM tamoxifen = 100%; series mostly up to 92.2 µM
Summary of the method: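 Read-out: luminescence proportional to caspase 3/7 activity, measured 20 min after adding Caspase-Glo 3/7 reagent. Cells (HUV-EC-C) had received compound for 16 hr at 37°C. Increases relative to DMSO and 100 uM tamoxifen gave concentration-response AC50 values.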

[16] = Cellular Toxicity (caspase-3) SHSY5Y (AID 657); details: SH-SY5Y caspase-3 activation, DMSO zero, 10 µM staurosporine = 100%; series mostly up to 91.7 µM
Summary of the method: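 Cells plated and incubated 5 h at 37 °C, dosed over a concentration range, incubated 16 h, then given Caspase-Glo 3/7 reagent for 1 h at room temperature before luminescence reading. Staurosporine (10 uM) defined full stimulation.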

[17] = Cellular Toxicity (caspase-3) BJ (AID 658); details: BJ fibroblasts, luminescence, normalized: DMSO 0%, staurosporine 100%; series mostly up to 91.7 µM
Summary of the method: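 Luminescent aminoluciferin-substrate cleavage reports caspase 3/7 activity in normal human BJ fibroblasts after 16 hr compound exposure at 37 °C. Normalized to DMSO (basal) and 10 uM staurosporine (100%); AC50 from Hill fit of concentration-response.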

[18] = Cellular Toxicity (caspase-3) MRC-5 (AID 659); details: MRC-5 cells, luminescence, normalized: DMSO 0%, 10 µM staurosporine 100%; series mostly up to 91.7 µM
Summary of the method: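 Luminescence from caspase-cleaved aminoluciferin substrate (Caspase-Glo 3/7, 1 hr RT) reports caspase 3/7 activity in MRC-5 lung fibroblasts after 16 hr compound exposure. Normalized to DMSO basal and 10 uM staurosporine as 100%; AC50 from Hill fits.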

[19] = Cellular Toxicity (caspase-3) Mesangial (AID 660); details: mesangial cells, normalized: DMSO 0%, 100 µM tamoxifen 100%; series mostly up to 91.7 µM;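 further: cells exposed to compound for 16 h before the caspase read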
Summary of the method: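 Human renal glomerular mesangial cells, 1000/well, 5 h at 37 C before 16 h compound treatment. Caspase-Glo 3/7 luminescence after 20 min; normalized to DMSO and 100 uM tamoxifen, AC50 from Hill fit.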

[20] = Cellular Toxicity (caspase-3) SK-N-SH (AID 661); details: SK-N-SH caspase-3 activation, qHTS, DMSO as zero, staurosporine as full; series mostly up to 91.7 µM
Summary of the method: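 Human SK-N-SH neuroblastoma cells, 1500/well, were exposed to compounds for 16 hours at 37 °C. Caspase-Glo 3/7 luminescence was normalized to DMSO (basal) and 10 uM staurosporine (100%), and AC50 came from a Hill fit.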

[21] = Cellular Toxicity (caspase-3) H-4-II-E (AID 663); details: H-4-II-E rat hepatoma, scaled: DMSO 0%, 100 µM tamoxifen 100%; series mostly up to 92.2 µM;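 further: cells exposed to compound for 16 hr before readout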
Summary of the method: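 Luminescence from caspase-cleaved aminoluciferin substrate, read 20 min after reagent addition, reports caspase 3/7 activation in rat H-4-II-E cells after 16 hr compound exposure. Normalized to DMSO (basal) and 100 uM tamoxifen (100%); AC50 from Hill fits.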

Brc1ccccc1
inactive: Potency [1] > 92 µM | Potency [2] > 92 µM | Potency [3] > 92 µM | Potency [4] > 92 µM | Potency [5] > 92 µM | outcome [6] | activity change, negative = cytotoxicity [7] -4.7% | activity change, negative = cytotoxicity [8] -8.92% | Potency [9] | Potency [10] | activity change, negative = cytotoxicity [11] -2.95% | outcome [12] | outcome [13] | caspase-3 activation [14] -1.45% | outcome [15] | outcome [16] | outcome [17] | outcome [18] | outcome [19] | outcome [20] | outcome [21]
